Assay outcomes from PubChem.
Only some compounds are listed: those with a hit (about 3.5% of all), similar ones and a draw of the others.
TEAD-YAP block: TEAD-YAP interaction inhibition; HEK-TIYL cells, TEAD-Gal4/YAP UAS-luciferase luminescence; inhibition, % at 9.12 µM; 640,000 compounds, 1.4% hits; AID 1259422; in the data active = inhibition above about 32%;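 note: 0% = median of test compound wells and 100% = reference inhibitor wells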
GPR151 ag: activators of human GPR151 | Q8TDV0 | PathHunter beta-arrestin GPR151 cells, luminescence | activation, % at 11.2 µM | 650,000 compounds, 1% hits | AID 1508602; in the data active = activation above about 4.9%;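 note: 0% = median of compound wells and 100% = cells with positive control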
FBW7 act: human FBW7 E3 ligase activation, primary screen; normalized activity (activation), % at 26.1 µM; AID 1259310; AlphaScreen FBW7–phospho-cyclin E peptide binding, activator screen; Q969H0; 650,000 compounds, 0.13% hits; in the data active = normalized activity above about 1.9%;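 note: purified mutant Fbw7 with reduced substrate affinity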
MITF primary: inhibitors of human MITF | AID 1259374 | 650,000 compounds, 0.91% hits | AlphaScreen MITF homodimerization, bead proximity signal | inhibition, % at 2.6 µM; in the data active = inhibition above about 50%;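 note: 0% = vehicle wells with protein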
Target sequence (O75030 whole entry, looked up): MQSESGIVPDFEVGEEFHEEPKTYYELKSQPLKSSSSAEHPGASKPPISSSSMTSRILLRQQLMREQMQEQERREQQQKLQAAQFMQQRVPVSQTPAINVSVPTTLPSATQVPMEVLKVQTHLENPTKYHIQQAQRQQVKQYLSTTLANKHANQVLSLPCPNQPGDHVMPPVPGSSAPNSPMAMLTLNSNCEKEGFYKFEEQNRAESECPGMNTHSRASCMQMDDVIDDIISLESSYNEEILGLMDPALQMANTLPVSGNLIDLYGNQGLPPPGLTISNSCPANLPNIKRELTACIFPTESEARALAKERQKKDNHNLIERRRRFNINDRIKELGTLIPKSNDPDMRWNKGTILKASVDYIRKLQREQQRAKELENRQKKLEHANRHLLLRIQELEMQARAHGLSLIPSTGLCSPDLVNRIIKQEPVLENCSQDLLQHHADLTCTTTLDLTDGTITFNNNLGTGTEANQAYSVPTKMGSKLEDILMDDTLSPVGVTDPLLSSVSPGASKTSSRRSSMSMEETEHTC
MITF inh conf: human MITF inhibition, confirmation. shares compounds with MITF primary. AlphaScreen MITF homodimerization, biotin/His-MITF beads. inhibition, % at 2.6 µM. 4,700 compounds, 16% hits;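 active = inhibition above a cutoff derived from the DMSO control wells, cut at about 28% in these data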;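 note: 0% = MITF dimer wells with DMSO only; inhibitors lower the bead chemiluminescence by keeping MITF from dimerizing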
AlphaScreen DR: AlphaScreen optical interference, dose response counter-screen | AlphaScreen optical interference counterscreen, cell-free | shares compounds with MITF primary | IC50, µM | 480 compounds, 6% hits; call rule not given here
AlphaScreen intf2: optically interferes with AlphaScreen signal; shares compounds with MITF primary; LysRS AlphaScreen counterscreen, signal interference, triplicate; inhibition, % at 2.6 µM; 4,700 compounds, 7.6% hits; AID 1259376;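 active = inhibition above a cutoff derived from the DMSO control wells, cut at about 30% in these data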
An asterisk follows results filed as active; / = not tested or not shown; ! = a repeat was not active.

SMILES	TEAD-YAP block	GPR151 ag	FBW7 act	MITF primary	MITF inh conf	AlphaScreen intf2	others
O=C1O[C@H](C(O)CO)C(O)=C1O (some centres not stated)	-0.5	-1.1	-0.3	76.3*!	46.9*	2.2	AlphaScreen DR=>6.48
CCS(=O)(=O)N1CCN(Cc2nc3ccc(OC)cc3[nH]2)CC1	-7.1	-2.1	-0.5	62.4*	13.8	22.1
NC1=C(c2ccccc2)S(=O)c2cc(Oc3ccccc3)cc(Oc3ccccc3)c21 (configuration not stated)	2.2	1.6	-0.2	-3.6	/	/
O=C(COC(=O)c1ccc([N+](=O)[O-])o1)Nc1ccc2c(c1)OC(F)(F)O2	14.0	0.5	-0.1	82.2*	7.7	12.8
CC1CC(C)(C)Cc2c1sc(NC(=O)c1ccco1)c2C#N (configuration not stated)	-38.1	1.1	0.1	84.3*	-2.4	-7.7
O=C(CNCc1cccnc1)N(c1ccccc1)c1ccccc1	-5.4	0.7	-0.1	94.9*	7.9	16.7
Cc1nc(NCc2ccco2)c2c(C)c(C)sc2n1	42.6*	-1.3	-0.1	59.3*	13.3	29.2
COc1ccc(/C=N/NC(=O)c2n[nH]c3c2CCCC3)cc1OC	26.0	1.6	0.1	-3.4	/	/
CCCCCOC(=O)CSc1nc(N)c2c3c(sc2n1)CCCC3	-5.1	-1.1	-0.1	0.8	/	/
COc1ccc(OC)c(-c2csc(N3C(=O)CCC3=O)n2)c1	7.4	-0.1	0.0	8.2	/	/
CNc1c(N)c(=O)oc2ccccc12	-27.3	-0.2	0.2	9.3	/	/
CCOC(=O)c1oc(-c2ccc(F)cc2)nc1C	-5.6	4.8	-0.1	67.3*	14.3	16.5
COc1cccc(CN2CCN(Cc3ccccc3C(F)(F)F)CC2)c1OC	-8.8	-0.2	-0.2	67.1*	-0.1	9.4
CCOC(=O)c1c(NC(=O)c2cc(-c3ccccc3C)nc3ccccc23)sc2c1CCCCCC2	1.9	-1.2	-0.1	68.7*	6.8	6.4
COCCNC(=O)c1sc2nc(C)cc(C)c2c1-n1cccc1	-8.8	-0.8	-0.1	-2.2	/	/
COc1ccc(CCNC(=O)c2sc3ncn(CC(=O)N4CC(C)CC(C)C4)c(=O)c3c2C)cc1OC (configuration not stated)	-11.2	-1.4	0.6	1.2	/	/
C1=CC2CC1CC2CN1CCN(C2CCCCCC2)CC1 (configuration not stated)	14.3	-0.4	-0.1	55.2*	-3.2	-5.7
O=C(Nc1nnc(-c2ccco2)o1)c1ccc([N+](=O)[O-])o1	14.8	-1.4	0.0	55.1*	7.9	15.2
COC(=O)C(=Cc1ccc(OC)c(C(=O)O)c1)C(=O)OC	-7.8	0.0	0.1	63.5*	-16.4	-8.4
Cc1ccnc(NC(=S)NC(=O)c2ccc(Cl)cc2)c1	-56.2	-1.3	0.1	5.5	/	/
c1cncc(CN2CCN(Cc3ccc4ccccc4c3)CC2)c1	13.8	0.2	0.0	80.5*	10.4	12.2
Cc1cc(C(=O)N/N=C\c2cc(C(C)(C)C)ccc2O)n[nH]1	-1.8	-0.5	-0.3	4.6	/	/
c1cc(CN2CCN(Cc3ccc4c(c3)OCO4)CC2)co1	-3.2	-1.2	0.3	65.9*	1.4	8.8
O=C(C1CC12CCN(Cc1ccc3c(c1)OCO3)CC2)N1CCN(Cc2ccccn2)CC1 (configuration not stated)	5.5	0.8	0.0	10.2	/	/
O=C(c1ccccc1Cl)N1CCN(c2ccc([N+](=O)[O-])cc2)CC1	25.1	0.0	-0.1	96.6*	7.4	10.6
SMILES	TEAD-YAP block	GPR151 ag	FBW7 act	MITF primary	MITF inh conf	AlphaScreen intf2	others
O=C(CN1CCCC1)NC(c1ccccc1)c1ccccc1	-0.9	-0.7	0.1	58.8*	7.5	13.4
Fc1cccc(CN2CCN(Cc3ccc4ccccc4c3)CC2)c1	1.5	0.0	0.0	72.3*	10.5	20.8
CCOC(=O)/C=C/C(=O)Nc1sc(C)c(C)c1C(N)=O	11.1	0.4	0.1	15.0	/	/
C/C=C/c1ccc(OCCCCN2CCN(CC)CC2)c(OC)c1	6.6	-1.7	-0.1	74.2*	7.5	12.6
CC1CCN(C(c2ccccn2)c2nnnn2CCc2ccccc2)CC1 (configuration not stated)	-12.4	-0.7	-0.1	8.0	/	/
CCC(C)NCCOc1cccc(Br)c1 (configuration not stated)	-2.1	-1.4	-0.1	60.6*	45.4*	-20.2	AlphaScreen DR=>6.48
C=CCc1cc(OC)ccc1OCCN1CC(C)OC(C)C1 (configuration not stated)	-0.6	0.0	-0.4	63.9*	19.9	36.5*
COc1cc(CN2CCN(S(=O)(=O)c3ccc(F)cc3)CC2)cc(OC)c1OC	6.4	1.7	0.0	51.5*	-1.9	6.7
O=C(CNCCC1=CCCCC1)Nc1ccccc1N1CCOCC1	-0.3	-0.8	0.4	76.8*	-14.5	0.6
CC(C)OCCCNCc1ccc(OCC(O)CN(C)Cc2ccccc2)cc1 (configuration not stated)	2.5	1.2	0.0	0.5	/	/
COC(=O)C1(Nc2c(Cl)cccc2Cl)/C(=C(\O)c2ccc(C)cc2)C(=O)C(=O)N1c1ccccc1 (configuration not stated)	-46.0	0.8	-0.2	22.2	/	/
CNC(=O)Nc1ccc2nc(-c3ccco3)c(-c3ccco3)nc2c1	16.2	-0.4	-0.6	109.7*	110.2*	15.3	AlphaScreen DR=>6.48
Cc1ccc(Cn2c(-c3nonc3N)nc3ccccc32)cc1	-8.6	0.0	-0.1	-3.6	/	/
CC(C)NC(=O)CSc1nc(Cc2ccccc2)nc2ccccc12	-11.5	-1.2	0.0	-18.4	/	/
C=CCc1cc(/C=c2/sc3n(c2=O)C(c2ccccc2OC)C(C(=O)OCC)=C(C)N=3)cc(OC)c1O (configuration not stated)	-0.2	0.3	0.0	-0.8	/	/
CCOC(=O)CC(=O)CSc1nn2c(=O)c(C)nnc2s1	-0.2	0.6	-0.2	53.2*	17.7	36.7*
Cc1ccc(-c2csc(NC(=O)CN3C(=O)c4ccccc4C3=O)n2)cc1	-25.3	-1.9	0.0	-9.2	/	/
Cc1ccccc1Nc1nc2nonc2nc1N/N=C/c1ccc(F)cc1	6.3	1.3	0.1	1.7	/	/
CNCCCOc1ccc(Cl)c(C)c1	-2.5	-1.6	0.2	37.6	/	/
CCOc1ccc2[nH]c(=O)c(CN(Cc3nnnn3Cc3ccco3)C3CCCC3)cc2c1	10.9	0.5	-0.1	5.5	/	/
O=C(c1csc(-n2cccc2)n1)N1CCN(c2ccccc2O)CC1	2.1	-1.4	-0.3	3.0	/	/
COc1cccc(COC(=O)Nc2ccc(-c3cn[nH]c3)cc2OCCN(C)C)c1	-11.2	0.4	0.6	14.5	/	/
CCOc1ccccc1CN1CCN(Cc2ccc3c(c2)OCO3)CC1	2.0	0.8	0.0	52.5*	4.2	-0.1
O=C(O)c1cccc(-c2ccc(/C=N/n3cnnc3)o2)c1	-0.3	1.6	0.1	18.8	/	/
Cc1ccsc1/C=C1N=C(/C=C/c2ccc(Cl)cc2Cl)OC\1=O	-6.3	0.2	0.3	6.9	/	/
O=C(Nc1cc(C(F)(F)F)ccc1Cl)c1nn2c(C(F)(F)F)cc(-c3ccccc3)nc2c1Cl	-0.8	-0.9	0.2	64.8*	-0.7	-0.9
